Reference: PubChem BioAssay (NCATS)
Inconclusive results are not listed. Entries that show only a call come without a potency. Active and inactive are the calls of the source. Calls come from the whole dose curve; as a rule, active = well fitted inhibition curve with a large enough effect; inconclusive = small, poorly fitted or top-dose-only effect; inactive = flat fitted curve, though single readings scatter.

experiment: P-glycoprotein substrates identified in KB-8-5-11 adenocarcinoma cell line, qHTS therapeutic library screen (AID 1346987); details: KB-8-5-11 (P-gp overexpressing) viability, CellTiter-Glo, 72 h; series mostly up to 44.5 µM; note: nearly all actives have a fitted effect of over 65% in size
How it was run: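 Compounds are pinned in dose-response onto KB-8-5-11 cells (500 cells/well, colchicine-free medium) and left 72 h at 37 degree C. CellTiter-Glo luminescence then yields AC50 values.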
Potency is the fitted concentration of half-maximal effect.

Compound | Potency | outcome | activity change, negative = cytotoxicity
C[C@@H]1O[C@@H](O[C@H]2[C@H](OC(=O)[C@]34CCC(C)(C)C[C@H]3C3=CCC5[C@@]6(C)C[C@H](O)[C@H](O[C@@H]7O[C@H](CO)[C@@H](O)[C@H](O)[C@H]7O)[C@](CO)(C(=O)O)C6CC[C@@]5(C)[C@]3(C)C[C@H]4O)OC[C@H](O)[C@@H]2O)[C@H](O)[C@H](O)[C@H]1O[C@@H]1OC[C@@H](O)[C@H](O[C@@H]2OC[C@](O)(CO)[C@H]2O)[C@H]1O (stereo partly drawn) | 2.45 µM (active) | – | –
CC(=O)OC1C(=O)C2C3OCC4=C3[C@@](C)(CC[C@@H]4O)CC[C@]2(C)[C@H]1C(C)C (stereo partly drawn) | inactive | – | –
O=C(Nc1ccc(CN2CCOCC2)cc1)c1ccc(-c2cccc(Cl)c2)o1 | 16.4 µM (active) | – | –
Cc1ccc(O)cc1Nc1ccnc(Nc2cccc(C(N)=O)c2)n1 | 23.1 µM (active) | – | –
C/C=C/C=C/C(=O)O[C@@H]1C=C2COC(=O)[C@]2(O)[C@@]2(C)CCCC(C)(C)[C@H]12 | inactive | – | –
CC(C)(C)c1ccc(-c2nc3c(N4CCN(Cc5ccc6nccnc6c5)CC4)cccc3[nH]2)cc1 | 13 µM (active) | – | –
C=C(CCC1C(C)(O)CCC2C(C)(C)C(O)CCC12C)C(O)CO (stereo not drawn) | inactive | – | –
CC(/C=C/C(=O)NO)=C\[C@@H](C)C(=O)c1ccc(N(C)C)cc1 | 0.58 µM (active) | – | –
COc1ccc(-c2ccccc2)cc1NS(=O)(=O)c1cc(Cl)cc(Cl)c1O | inactive | – | –
Cc1ccc(C(C)C)c(O[C@@H]2O[C@H](CO)[C@@H](O)[C@H](O)[C@H]2O)c1 | inactive | – | –
COc1ccc([C@H]2OC[C@H]3O[C@@H](O[C@H]4[C@@H]2NC[C@@H]4O)[C@H](O)[C@H]3O)cc1 | 1.61 µM (active) | – | –
C[C@H]1CC[C@@]2(OC1)O[C@H]1CC3[C@@H]4CC[C@@H]5C[C@@H](O[C@@H]6O[C@H](CO)[C@@H](O[C@@H]7O[C@@H](C)[C@H](O)[C@@H](O)[C@H]7O)[C@H](O)[C@H]6O[C@@H]6O[C@H](CO)[C@@H](O)[C@H](O)[C@H]6O)CC[C@]5(C)C4CC[C@]3(C)[C@H]1[C@@H]2C (stereo partly drawn) | – | inactive [at 9.29 µM] | –
Cc1ccccc1C(C(=O)NC1CCCCC1)N(C(=O)Cn1cnc2ccccc21)c1cccc(F)c1 (stereo not drawn) | 23.1 µM (active) | – | –
O=C(NCCCNC(=O)c1ccc[nH]c1=O)c1cc(-c2ccccc2)on1 | inactive | – | –
O=C(Nc1ncc([N+](=O)[O-])s1)c1ccccc1O | 5.8 µM (active) | – | –
FC(F)(F)c1ccc(CNc2ccc(Cc3c[nH]c4ncc(Cl)cc34)cn2)cn1 | 14.6 µM (active) | – | –
CNCCN1CCC(c2cc(CN(C)C(=O)c3cccc(Oc4ccccc4)c3)ccn2)CC1 | inactive | – | –
Cc1cc(OCCCS(C)(=O)=O)cc(C)c1-c1cccc(COc2ccc3c(c2)OCC3CC(=O)O)c1 (stereo not drawn) | inactive | – | –
CC(=O)O[C@H]1[C@@]2(O)C[C@H](C)[C@H](OC(=O)c3ccccc3)[C@@H]2[C@@H](OC(=O)CO)[C@]2(OC(C)=O)C[C@H]3C(=O)C(C)(C)C[C@@H]3[C@@]1(C)[C@H]2OC(C)=O | inactive | – | –
CO[C@@H]1CC(OC2CCC3(C)C(CCC45CCC(C6=CC(=O)OC6)C(C)(CCC43)C5=O)C2)O[C@H](C)[C@@H]1O[C@@H]1O[C@H](CO[C@@H]2O[C@H](CO)[C@@H](O)[C@H](O)[C@H]2O)[C@@H](O)[C@H](O)[C@H]1O (stereo partly drawn) | 4.37 µM (active) | – | –
C[C@H](Oc1cc(-n2cnc3ccc(CN4CCN(C)CC4)cc32)sc1C(N)=O)c1ccccc1C(F)(F)F | 4.61 µM (active) | – | –
C/C=C\NC(=O)C1NC(=O)C(CC(N)=O)NC(=O)C(NC(=O)C(=O)C(C)CC)Cc2ccc(O)c(c2)-c2cccc3c2NC(=O)C3(O)C1O (stereo not drawn) | inactive | – | –
C[C@H](/C=C/[C@H](C)C(C)(C)O)[C@H]1CC[C@H]2/C(=C/C=C3C[C@@H](O)C[C@H](O)C3)CCC[C@]12C | 8.2 µM (active) | – | –
CCOC(=O)Nc1ccc2c(c1)N(C(=O)CN(C)C)c1ccccc1CC2 | inactive | – | –
CC1CCC(=O)CC(SCC(O)C(=O)O)CCC(=O)O1 (stereo not drawn) | inactive | – | –
CC(O)(C(=O)O)C1CCC2(C)C1CCC1(C)C2CCC2C3(C)CCC(O)C(C)(COC4OC(CO)C(O)C(O)C4O)C3CCC21C (stereo not drawn) | inactive | – | –
Cc1ccccc1CN1CCn2c1nc1c(c2=O)CN(Cc2ccccc2)CC1 | inactive | – | –
CC(=O)O[C@@H]1[C@@H](O)[C@H](O[C@@H]2[C@@H](O)[C@@H](O)[C@H](O[C@H]3[C@H](O[C@H]4[C@H](O[C@H]5CC[C@@]6(C)C(CC[C@]7(C)C6CC=C6[C@@H]8CC(C)(C)CC[C@]8(C(=O)O)CC[C@]67C)[C@]5(C)CO)O[C@H](CO)[C@@H](O)[C@@H]4O)OC[C@@H](O)[C@@H]3O)O[C@H]2C)OC[C@H]1O (stereo partly drawn) | – | – | 7.23% [at 9.29 µM] (inactive)
